We go through 53 compounds from ChEMBL document CHEMBL4513216, “Probing the Open Global Health Chemical Diversity Library for Multistage-Active Starting Points for Next-Generation Antimalarials” (ACS Infect Dis, 2020).

About 8,600 (12%) of roughly 69,000 compounds showed an effect of 50% or more. The sample holds strong results, similar compounds and a random draw of the others, so the mix is not that of the screen.

This assay deals with Plasmodium berghei. Briefly: Screen against P. berghei liver stage (PbLuc), transformed with Luciferase, at 10uM. The assay is classed as functional, HepG2. Conditions: tested at 10 uM.
Regarding `Fc1ccc(-c2nc(CNCCn3cccn3)cs2)cc1`, the INHIBITION was determined as 4.02%.

Regarding `Cc1cccc(COC[C@]23COC[C@H]2CN(C(=O)c2ccsc2)C3)n1`, the INHIBITION is reported as -29.9%.

In the case of `NS(=O)(=O)N1CCc2ccc(NC(=O)Cc3ccc(F)cc3)cc21`, the INHIBITION is 22.9%.

Take `CC(C)(C)n1ncc(NCCc2ccccc2C(F)(F)F)c(Cl)c1=O`: the INHIBITION turned out to be 76.6%.

As for `c1ccc(CN2CCN(Cc3cnc(C4CCCCO4)nc3)CC2)cc1` (stereo not drawn), the INHIBITION was 10.9%.

For the compound `COc1ccc(NCc2c[nH]nc2-c2cccnc2)cc1`, the INHIBITION came out at 56.8%.

As to `CN(Cc1ccccc1NCc1cccnc1)C(=O)c1cccs1`, the INHIBITION is reported as 49.3%.

Turning to `CC(C)N(C)S(=O)(=O)N(Cc1cccs1)Cc1cccs1`, the INHIBITION was 14.6%.

On to `CCN(CC)S(=O)(=O)N(Cc1ccccn1)Cc1ccccc1C`, for which the INHIBITION was found to be 61.3%.

For the compound `COCc1cnc2n1CCN(C(=O)c1cc3cc(Cl)ccc3o1)C2C` (stereo not drawn), the INHIBITION is 46.6%.

As for `CCCn1nc(C)c(C(=O)N(C)[C@@H]2CC[C@@H](N3CCCC3)[C@@H]2O)c1C`, the INHIBITION is on record as 32%.

In the case of `Cc1cc(C)cc(CNC(C)c2c(C)nn(C)c2C)c1` (stereo not drawn), the INHIBITION stood at 58%.

As for `CN(CCCc1cnn(C)c1)C(=O)C1CCCN(C2CCCC2)C1` (stereo not drawn), the INHIBITION worked out at 37.6%.

Consider `Cn1ccnc1CN1CCCCC1c1nc(-c2ccccc2)no1` (stereo not drawn), for which the INHIBITION is 30.4%.

Take `CCOc1cncc(N2CCN(c3ccccc3O)CC2)n1`: the INHIBITION was found to be 39.7%.

Consider `Cc1nc(CN(C)C2CCN(CCCOc3ccccc3C)C2)no1` (stereo not drawn), for which the INHIBITION is reported as 27.4%.

`Cc1cc(O)nc(C2CN(CCO)CCO2)n1` (stereo not drawn): the INHIBITION is on record as 50.8%.

On to `CN(C)CCN(C)S(=O)(=O)CC1CCOCC1`, for which the INHIBITION is 30.2%.

Regarding `c1cncc(CN2CCC(c3ccc4c(c3)OCO4)CC2)c1`, the INHIBITION was found to be 6.4%.

On to `CCCNS(=O)(=O)c1cc2c3c(c1)c(C)cc(=O)n3CCC2`, for which the INHIBITION is 22.85%.

With `COc1ccccc1COCC(O)CN1CCC(c2ccn[nH]2)CC1` (stereo not drawn), the INHIBITION is 46.2%.

For `Cc1ccnc(C2CCCN2C(=O)c2cnccn2)n1` (stereo not drawn), the INHIBITION was 3.91%.

Turning to `O=C(c1ccc(F)cc1)N1C[C@H]2CCC[C@@]2(COCc2ccccn2)C1`, the INHIBITION is given as 40.9%.

Consider `O=C(CCc1ccc(Br)cc1)NCCc1nnc[nH]1`, for which the INHIBITION is recorded as -7.12%.

As for `O=C(CC1CC1)N1CCC(O)(CN2CCN(c3ccccc3)CC2)C1` (stereo not drawn), the INHIBITION is 17.4%.

On to `Cc1cc(=O)[nH]c(-n2nc(C3CC3)cc2N)n1`, for which the INHIBITION was determined as 68.9%.

In the case of `c1ccc(N2CCC(c3ccncc3)CC2)cc1`, the INHIBITION was found to be 65.2%.

Regarding `N#Cc1cccc(Oc2ccc(CN3CCCC3)cc2Cl)n1`, the INHIBITION is 55%.

With `CCCN(C(=O)c1ccncc1)c1nc2c(s1)CCc1c-2cnn1C`, the INHIBITION came out at 46%.

On to `O=C(NCCc1nc(C2CC2)no1)[C@H]1CNC[C@H](C(=O)N2CCCC2)C1`, for which the INHIBITION was determined as -31.3%.

For `CCn1nc2c(cc1=O)CN(c1nc3ccccc3s1)CC2`, the INHIBITION is on record as 37.7%.

As to `Cc1nn2c(NC(=O)CSc3ncccn3)csc2nc1=O`, the INHIBITION worked out at 3.77%.

Consider `O=C(COc1ccccc1)NS(=O)(=O)Cc1ccccc1`, for which the INHIBITION stood at 11.8%.

In the case of `Cc1cc(C(=O)N2CCN(CC(O)Cn3cccn3)CC2)c(C)o1` (stereo not drawn), the INHIBITION was 29.6%.

Regarding `CN(C)CCN(C)c1nc(CCc2ccccc2)nc2c1cnn2C`, the INHIBITION was -13.4%.

`COc1ccccc1C1CCN(c2ccc3cc[nH]c3n2)CC1`: the INHIBITION was 88.2%.

On to `CCN1CCC(CC(=O)N[C@H](C(=O)O)c2cccc(F)c2F)CC1`, for which the INHIBITION is -2.39%.

In the case of `CCOCC1CC2(CCN(C(=O)c3ccc4ccccc4n3)CC2)CO1` (stereo not drawn), the INHIBITION is listed as -33.9%.

As for `CN(C)c1cccc(C(=O)N2CCCc3cc(OC(F)(F)F)ccc32)c1`, the INHIBITION worked out at 43.4%.

`CN(C)C(=O)NC1COC2(CCN(Cc3ccco3)CC2)C1` (stereo not drawn): the INHIBITION is recorded as 27.6%.

As for `COCC(=O)NCC1CCC(c2nnc(-c3ccncc3)o2)CC1` (stereo not drawn), the INHIBITION is given as 13.7%.

For `CN(Cc1ccncc1)C(=O)Nc1cnn(CC2CCCO2)c1` (stereo not drawn), the INHIBITION is on record as -5.53%.

On to `COc1cccc2c1ccn2CCNC(=O)CCNc1ncccn1`, for which the INHIBITION amounted to 38.5%.

In the case of `CCCC(O)CN1CC(C)(C)CN(C(=O)c2ccc(Cl)cc2)CC1=O` (stereo not drawn), the INHIBITION was determined as 46.4%.

`COc1ccc(CN(C)[C@@H]2COC[C@H]2c2ccc(F)cc2)cc1`: the INHIBITION was 34.3%.

For `CN(CCc1ccccn1)C(=O)C(c1cccnc1)N1CCOCC1` (stereo not drawn), the INHIBITION was -29.2%.

Turning to `CC(CC1CC1)NCCCN1CCCN(C)CC1` (stereo not drawn), the INHIBITION was -7.94%.

As for `CN(Cc1cccnc1)CC1CC12CCN(Cc1nccs1)CC2` (stereo not drawn), the INHIBITION was 45.8%.

Consider `Cc1cnn(CCNCc2cc(C)no2)c1`, for which the INHIBITION was 38.8%.

On to `Cc1cccc(C(=O)N2CCC3(CC2)CC(c2cnn(C)c2)CO3)c1` (stereo not drawn), for which the INHIBITION is recorded as 69.5%.

`N#Cc1cccc(CS(=O)(=O)NC(Cc2ccccc2)C(N)=O)c1` (stereo not drawn): the INHIBITION turned out to be 58.1%.

Regarding `COCc1nc(CN2CC(Cc3ccccc3)CC2=O)no1` (stereo not drawn), the INHIBITION is reported as -37.2%.

Take `O=C1CC(c2ccccc2)c2snc(C(=O)O)c2N1` (stereo not drawn): the INHIBITION is reported as 12.6%.
